# Data reported in PubChem BioAssay AID602430 (NMMLSC, 2012).
# This is one part of the list. Activity calls are given as the source filed them.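 Rule for the calls: active = repeat-averaged ratio response below 75% of DMSO, the collection mean minus 3 SD; inactive = the rest.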
# Molecular target: ATP-binding cassette sub-family B member 6 (Homo sapiens) (UniProt Q9NP58)
# Assay: ABCB6 transporter inhibitors, confirmation, K562-ABCB6 cells, flow cytometry, cherry pick 1 (AID 602430);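 note: median porphyrin fluorescence at 575 nm with 488 nm excitation from mitochondria; lower ratio means less porphyrin signal so ABCB6 inhibition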
# Details: K562-ABCB6 porphyrin accumulation, 1 h, at 10 µM, hits give low values
# Sequence of ATP-binding cassette sub-family B member 6 (Homo sapiens) (Q9NP58 whole entry, looked up): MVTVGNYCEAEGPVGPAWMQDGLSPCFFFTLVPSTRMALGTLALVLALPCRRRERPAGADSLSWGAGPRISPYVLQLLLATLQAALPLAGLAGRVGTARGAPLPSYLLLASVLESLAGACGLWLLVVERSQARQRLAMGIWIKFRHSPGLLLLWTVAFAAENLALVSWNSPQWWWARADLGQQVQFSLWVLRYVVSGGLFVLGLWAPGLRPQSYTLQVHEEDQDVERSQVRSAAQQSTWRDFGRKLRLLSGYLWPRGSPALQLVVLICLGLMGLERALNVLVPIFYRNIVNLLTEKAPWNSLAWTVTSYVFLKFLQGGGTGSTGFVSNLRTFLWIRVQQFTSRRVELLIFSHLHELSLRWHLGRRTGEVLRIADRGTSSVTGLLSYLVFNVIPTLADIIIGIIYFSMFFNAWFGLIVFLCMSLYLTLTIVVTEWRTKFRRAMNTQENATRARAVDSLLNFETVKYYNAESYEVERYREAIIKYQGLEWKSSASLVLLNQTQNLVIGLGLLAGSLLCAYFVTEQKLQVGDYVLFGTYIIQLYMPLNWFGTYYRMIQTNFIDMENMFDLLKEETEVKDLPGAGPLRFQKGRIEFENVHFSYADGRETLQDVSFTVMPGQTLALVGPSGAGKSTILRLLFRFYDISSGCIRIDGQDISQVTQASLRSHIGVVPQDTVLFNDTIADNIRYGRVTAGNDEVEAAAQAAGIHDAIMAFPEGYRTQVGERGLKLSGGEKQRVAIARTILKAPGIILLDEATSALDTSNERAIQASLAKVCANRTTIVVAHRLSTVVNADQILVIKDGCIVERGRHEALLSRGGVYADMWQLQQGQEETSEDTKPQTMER
row,SMILES,ratio response (% of DMSO)
1,CCn1c(COc2ccccc2)nnc1SCC(=O)Nc1ccc2c(c1)OCCO2,97% (inactive)
2,O=C(Nn1cnc2ccccc2c1=O)c1ccc(F)cc1Cl,93% (inactive)
3,Cc1ccccc1NC(=O)C(C)OC(=O)CCC(=O)N(CC(C)C)c1c(N)n(CC(C)C)c(=O)[nH]c1=O (stereo not drawn),101% (inactive)
4,Cc1nn(-c2ccccc2)c(C)c1C(=O)OCC(=O)NC(=O)NC1CCCCC1,97% (inactive)
5,O=C(NCCSc1ncc(-c2ccccc2)[nH]1)c1ccco1,102% (inactive)
6,COc1ccccc1C(=O)C(O)c1ccccc1OC (stereo not drawn),102% (inactive)
7,Cc1ccc(SCC(=O)Nc2ncc(C)s2)cc1,103% (inactive)
8,CCCOC(=O)C1=C(C)NC2=C(C(=O)C(C(=O)OC)C(C)C2)C1c1ccc(N(C)C)cc1 (stereo not drawn),100% (inactive)
9,Cc1cc(C)cc(NC(=O)NCc2ccccn2)c1,96% (inactive)
10,O=C(Cc1cccs1)NCc1cccc(C(F)(F)F)c1,103% (inactive)
11,CCOc1ccc(NC(=O)CC2NCCNC2=O)cc1 (stereo not drawn),100% (inactive)
12,Cc1ccc(NC(=O)N2CCC(c3nc4c(nnn4Cc4c(F)cccc4Cl)c(=O)[nH]3)CC2)cc1,98% (inactive)
13,CC(C)C(=O)NCC(c1cccs1)S(=O)(=O)c1ccc(F)cc1 (stereo not drawn),100% (inactive)
14,Cc1ccc2nc3c(cc(C(=O)NCCc4ccccc4)c(=N)n3CC3CCCO3)c(=O)n2c1 (stereo not drawn),102% (inactive)
15,Cc1ccccc1OCC(=O)Nc1nnc(S(=O)(=O)N2CCCC2)s1,101% (inactive)
16,CC1(C(=O)NS(=O)(=O)c2cccc(F)c2)CCN1C(=O)Cc1cc(F)ccc1F (stereo not drawn),97% (inactive)
17,COC(=O)CNC(=O)c1cc(-c2ccncc2)nc2ccccc12,101% (inactive)
18,CC1(C)Cc2c(C#N)c(SCc3nc4ccccc4[nH]3)nc(N3CCOCC3)c2CO1,96% (inactive)
